Experiment in all cases: NCI-60 one-dose screen, 48 h (100 = growth as untreated, 0 = no growth, -100 = all killed)
What all share (conditions): 10 µM unless noted

Assay [1] relates to HCT-15 colon.
The test system of assay [2] is HT29 colon.
The subject of assay [3] is SNB-19 CNS.
Assay [4] deals with PC-3 prostate.
Assay [5] deals with SK-MEL-5 melanoma.
In assay [6] the test system is UACC-62 melanoma.
Assay [7] concerns LOX IMVI melanoma.
Assay [8] has as its system EKVX NSCLC.
For assay [9], the system named is SN12C renal.
For assay [10], the system named is UO-31 renal.
In assay [11] the test system is TK-10 renal.
In assay [12] the test system is ACHN renal.
For assay [13], the system named is CAKI-1 renal.
Assay [14] has as its system A498 renal.
Assay [15] has as its system MOLT-4 leukemia.
The test system of assay [16] is SK-MEL-28 melanoma.
In assay [17] the test system is SK-MEL-2 melanoma.
Assay [18] concerns CCRF-CEM leukemia.
Assay [19] relates to U251 CNS.

Compounds without any hit were thinned out: in the full panel of roughly 83,000, 20% have a hit.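 Step 1: grow cells in 96-well plates. Step 2: add test compound at a single concentration. Step 3: incubate 48 h. Step 4: record percent growth.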 Unmarked numbers belong to inactive results. Activity calls are given as the source filed them. How the source made its calls: active means growth percent below 10; inactive means the rest.

On to `COc1ccc(Nc2ncccc2C(=O)NCc2cn(Cc3cccc(Oc4ccccc4)c3)nn2)cc1`, for which the growth in assay [1] is 32.2%; in [2], 12.6%; in [3] it was 61.2%; in [4] it was 54.7%; in assay [5] it was 16.3%; in assay [6], 35.3%. In addition, the growth was 47.7% in assay [7]; 40.1% in [8]; 47.5% in assay [9]; 40.9% in assay [10]; 76.3% in assay [11]; 51.2% in [12]. Further, the growth was 42.3% in assay [13], 27.5% in assay [14] and 48% in assay [15].
Consider `CCn1c2ccccc2c2cc(NC(=O)Nc3ccc([N+](=O)[O-])cc3C)ccc21`, for which the growth in assay [1] was 25.5%; in assay [2], 17.9%; in assay [3], 66.6%; in assay [4] it was 19.2%; in assay [5] it was 48.1%; in assay [6], 38.9%. Besides, the growth was 39.2% in assay [7]; 67.2% in assay [16]; 53% in assay [17]; 62.3% in assay [8]; 55.6% in assay [9]; 23.6% in assay [10]. The growth in [11] was 53.8%; in [12], 31.9%; in assay [14], 65.7%; in assay [18], 9.61% (active); in [15] it was 17.9%.
Turning to `O=S(=O)(NCCNc1nccc(-c2c(-c3ccc(F)cc3)nc3sccn23)n1)c1ccc(F)cc1`, the growth was 59% in [1]; 52.1% in assay [2]; 88.5% in [3]; 79.8% in [19]; 75.3% in assay [4]; 71.6% in assay [6]. Moreover, the growth in [7] was 58.3%; in [16], 87.6%; in assay [17] it was 76.3%; in [9], 73%; in assay [10] it was 42.7%; in assay [11], 114%. In addition, the growth in assay [12] is 52.5%; in assay [13] it was 62.7%; in assay [14], 96.8%; in assay [18], 64.3%; in [15], 73.9%.
As to `Cc1ccc(N2CCN(C(C)C(N)=O)CC2)cc1` (centres undefined), the growth is 115% in assay [1]; 118% in assay [2]; 101% in assay [3]; 105% in assay [4]; 110% in assay [5]; 91.4% in assay [6]. For the same compound, the growth was 107% in assay [7]; 119% in assay [16]; 134% in assay [17]; 118% in assay [8]; 92.8% in [9]; 82.2% in [10]. Also, the growth in assay [11] was 114%; in assay [12] it was 106%; in assay [13], 107%; in assay [14], 115%; in assay [18], 98.2%; in assay [15] it was 117%.
For `N/C(=N\C(N)=N\c1nc2ccccc2s1)c1ccncc1`, the growth in assay [1] is 35.3%; in [2], 27.7%; in [3], 69.5%; in [4] it was 73.9%; in assay [5], 59%; in [6], 44.6%. Also, the growth is 55.8% in [7]; 66.9% in [16]; 41% in [17]; 78.9% in assay [8]; 72.6% in assay [9]; 64.2% in assay [10]. Further, the growth in assay [11] is 109%; in [12], 75.8%; in assay [13], 44.9%; in assay [18] it was 63%; in [15] it was 45.2%.
Consider `Fc1ccc(-c2nc(-c3nc4ncccc4[nH]3)cc3c2[nH]c2ccccc23)cc1F`, for which the growth is 54.7% in assay [1]; 39.1% in [2]; 102% in assay [3]; 73.3% in [4]; 79.9% in assay [6]; 48.5% in [7]. Also, the growth was 94% in [16]; 83.1% in [17]; 72.5% in assay [9]; 41.9% in assay [10]; 91.7% in assay [11]; 83% in assay [12]. Further, the growth in assay [13] is 92.3%; in assay [14] it was 88.4%; in [18] it was 67.2%; in assay [15], 49.8%.
Regarding `COc1ccc(S(=O)(=O)n2cc(C(=O)C(=O)Nc3ccncc3)c3ccccc32)cc1F`, the growth is 84.2% in assay [1]; 83.9% in assay [2]; 78.9% in assay [3]; 77.4% in [19]; 79.8% in assay [4]; 65.5% in assay [6]. Also, the growth in assay [7] is 70.2%; in assay [16] it was 92.2%; in assay [8], 39.5%; in [9], 73.7%; in assay [10], 81.8%; in [11] it was 102%. In addition, the growth was 66.7% in assay [12], 55.3% in assay [13] and 73.4% in assay [14].
Consider `N=C(N)c1ccc(-c2cc(Cl)cc(Cl)c2)cn1`, for which the growth is 86.4% in [1]; 55.5% in assay [2]; 92.7% in assay [3]; 80% in assay [4]; 89.3% in [5]; 97.2% in assay [6]. Moreover, the growth in assay [16] was 97.3%; in [17] it was 101%; in [8] it was 80.4%; in [9], 91.6%; in assay [10], 70.2%; in [11], 115%. Moreover, the growth in [12] was 91.3%; in assay [13], 68.4%; in [14] it was 73.1%; in assay [18], 8.61% (active); in assay [15], 89.1%.
Turning to `COc1ccc(/C(C#N)=C/c2cc(OC)c(OC)c(OC)c2)cc1`, the growth in assay [1] is 31.1%; in assay [2], 9.49% (active); in assay [3] it was 66.3%; in assay [4], 43.1%; in assay [5] it was 14.8%; in assay [6] it was 39%. For the same compound, the growth in assay [7] was 50.3%; in [16] it was 52.1%; in assay [9] it was 58.4%; in assay [10], 55%; in [11] it was 68.3%; in assay [12], 49.4%. Further, the results for the growth in assay [14], in [18] and in [15] were 33.6%, 26.8% and 32.3%, respectively.
In the case of `COc1cc(/C=C/C(=O)N2CCN(C(=O)/C=C/c3cc(OC)c(OC)c(OC)c3)CC2)cc(OC)c1OC`, the growth was 113% in assay [1]; 109% in assay [2]; 105% in assay [3]; 102% in [4]; 104% in assay [5]; 89.1% in assay [6]. Also, the growth in [7] was 101%; in [16], 105%; in assay [17], 110%; in assay [8], 114%; in [9] it was 102%; in assay [10], 88.5%. Also, the growth in assay [11] was 121%; in [12] it was 106%; in assay [13] it was 119%; in [18] it was 98.6%; in [15] it was 95.9%.
Turning to `CCOC(=O)c1cn2c3c(cc(C)cc3c1=O)C(=O)/C(=C/c1ccccc1)C2`, the growth is 109% in assay [1]; 105% in assay [2]; 84.4% in [3]; 99% in [4]; 91.3% in assay [5]; 68.1% in [6]. The growth was 94.5% in [7]; 93.8% in assay [16]; 95.5% in [17]; 101% in assay [8]; 94.2% in assay [9]; 57.6% in assay [10]. Besides, the growth was 75% in assay [11]; 91.3% in assay [12]; 73.3% in [13]; 86.9% in [14]; 93.5% in assay [18]; 86.9% in [15].
Regarding `C=C1c2nc3ccccc3n2C=C(c2ccc(Cl)cc2)N1Cc1ccccc1`, the growth was 78.2% in assay [1]; 77.4% in assay [2]; 85.3% in [3]; 90.9% in [19]; 71% in assay [6]; 90.5% in [7]. In addition, the growth in assay [16] was 147%; in assay [17], 69.7%; in [8], 70.8%; in [9] it was 95.1%; in assay [10], 48.2%; in [11], 119%. The growth in assay [12] was 81.4%; in assay [13], 79%; in assay [14] it was 84.7%; in assay [18] it was 78.9%; in assay [15] it was 58.5%.
Regarding `COc1cc(-c2nc(-c3nc4ccc(Cl)cc4[nH]3)cc3c2[nH]c2ccccc23)cc(OC)c1OC`, the growth in assay [1] is 72.8%; in [2], 75%; in [3], 79.9%; in assay [19] it was 80.1%; in assay [4], 53.2%; in [6] it was 33.6%. Also, the growth in assay [7] was 67.8%; in assay [17], 62%; in assay [9], 66.1%; in assay [10] it was 41.7%; in assay [11] it was 93.6%; in assay [12], 66.4%. Besides, the growth in assay [13] is 83.7%; in assay [14], 78%; in assay [18], 46.5%; in assay [15] it was 34.4%.
Regarding `NC1N=C(SCC(=O)N2CCN(c3cc4c(cc3F)c(=O)c(C(=O)O)cn4C3CC3)CC2)NC(=O)/C1=C/c1ccc(Cl)cc1` (centres undefined), the growth is 97.3% in [1]; 111% in [2]; 99.7% in assay [3]; 95.4% in assay [4]; 102% in assay [5]; 99.9% in assay [6]. The growth was 102% in [7]; 110% in assay [16]; 108% in assay [17]; 92.8% in [8]; 99.4% in assay [9]; 79% in assay [10]. Besides, the growth in [11] was 107%; in assay [12], 102%; in [13], 91.2%; in [14], 106%; in [18], 107%.
In the case of `N=C(N)c1ccc(-c2ccc(-c3ccc4ccccc4c3)s2)cc1`, the growth in [1] was 3.41% (active); in assay [2], -42% (active); in assay [3] it was 97.1%; in assay [4], 91.6%; in assay [5], 93.9%; in assay [6], 96.9%. The growth is 100% in assay [16]; 104% in [17]; 105% in assay [8]; 95.8% in [9]; 84.6% in assay [10]; 27% in assay [11]. The growth in assay [12] was 97.1%; in assay [13], 92.3%; in assay [14] it was 91.3%; in assay [18], 64.1%; in assay [15], 76.3%.
For the compound `Clc1ccc(-c2nc3ccccc3s2)cc1Cl`, the growth in assay [1] was 96.6%; in [2], 97.2%; in assay [3], 93.6%; in [4], 89%; in assay [5], 89.8%; in assay [6] it was 88.2%. The growth in [7] was 88.4%; in assay [16], 106%; in assay [17], 94.8%; in [8], 85.3%; in assay [9], 92.3%; in assay [10], 72.3%. The growth in [11] is 81.5%; in assay [12], 93.3%; in assay [13], 83.9%; in assay [14], 77%.
As to `CC(=O)Oc1cccc(S(=O)(=O)n2cc(C(=O)C(=O)Nc3ccncc3)c3ccccc32)c1`, the growth was 80.1% in [1]; 86.1% in assay [2]; 92.9% in assay [3]; 81.4% in [4]; 73.5% in [5]; 70.8% in assay [6]. The growth was 86.6% in assay [7]; 104% in assay [16]; 51.4% in assay [8]; 85.1% in assay [9]; 75.3% in [10]; 102% in assay [11]. Also, the growth in assay [12] was 88%; in [13] it was 67.5%; in [14], 63.3%; in assay [15], 90.9%.
As to `CC12CCC3C4(C)COC(c5ccccc5Cl)OC4CCC3(C)C1CC(C1=CCOC1=O)O2` (centres undefined), the growth was 41.2% in assay [1]; 57.1% in assay [2]; 78.7% in [3]; 47.9% in assay [4]; 17.1% in assay [5]; 45.8% in assay [6]. Also, the growth in assay [7] is 58.6%; in assay [16], 60.5%; in assay [17], 77.4%; in [8], 63.7%; in [9], 70.2%; in [10], 53.9%. Also, the growth in assay [11] was 94.9%; in assay [12] it was 58.8%; in assay [13] it was 56.1%; in [14], 50.8%; in assay [18], 66.8%; in [15], 34.5%.
